The structures appear in SMILES notation. Active and inactive are the calls of the source. How the source made its calls: active means hit-call score of the fitted dose curve at least 0.9, where 1 is the maximum; inactive means score below 0.9.

Test [1] can be described thus: ATG_CRE_CIS: Attagene CIS-FACTORIAL HepG2 Assay for human cAMP Responsive Element (CRE) binding protein 3 (AID 2282926). As to conditions: HepG2 CRE cis-reporter, Attagene multiplexed mRNA; actives raise or lower the signal. The method in brief: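 Human liver HepG2, transient MRTU transfection, 24 h compound exposure. Total RNA → oligo(dT) RT → PCR → 6-FAM primer extension → HpaI cut → CE. Activity called both directions vs DMSO.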

The target in test [2] is CCAAT/enhancer-binding protein beta (Homo sapiens) (UniProt P17676). Description: ATG_C_EBP_CIS: Attagene CIS-FACTORIAL HepG2 Assay for human CCAAT/Enhancer Binding Protein (C/EBP) beta (AID 2282927). The following applies: HepG2 Attagene cis-factorial transcription factor reporter; actives raise or lower the signal. In outline: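 Transiently transfected HepG2 (MRTU library, endogenous TF-driven promoters); 24 h dosing; total RNA → oligo(dT) RT → PCR → 6-FAM primer extension → HpaI digest → CE; fit bidirectionally vs DMSO.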

Test [3] can be described thus: ATG_CMV_CIS: Attagene CIS-FACTORIAL HepG2 Assay for human CMV (Internal Marker) (AID 2282928).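 Further: endpoint acts as a background internal control marker rather than a target.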 As to conditions: HepG2 CMV promoter reporter, transcription factor profiling; actives raise or lower the signal. In outline: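 After transient transfection of HepG2 with reporter transcription units driven by cis-regulatory promoters, cells receive test chemical for 24 h. Labeled reporter amplicons, digested with HpaI, are sized and quantified by capillary electrophoresis against DMSO.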

Test [4] is described as follows: ATG_DR4_LXR_CIS: Attagene CIS-FACTORIAL HepG2 Assay for human Liver X Receptor (LXR), DR4 submotif (AID 2282929). As to conditions: HepG2 Attagene DR4 cis-reporter, mRNA transcription; actives raise or lower the signal. The method in brief: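 The endpoint is DR4-element-driven reporter transcripts after 24 h chemical exposure of transfected HepG2 cells. These were measured via RT-PCR and capillary electrophoresis, and gain or loss of signal was fitted relative to DMSO controls.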

Test [5] deals with Aryl hydrocarbon receptor (Homo sapiens) (UniProt P35869). As to the kind of experiment: ATG_Ahr_CIS: Attagene CIS-FACTORIAL HepG2 Assay for human Aryl Hydrocarbon Receptor (Ahr) (AID 2282930). As to conditions: HepG2 AhR cis-factorial reporter transcription; actives raise or lower the signal. The method in brief: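 Read-out: reporter mRNA quantified by RT-PCR with fluorescent primer extension and capillary electrophoresis. Human HepG2 liver cells carried transfected cis-promoter reporter units and were exposed to chemical for 24 h; gain or loss fitted relative to DMSO.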

Test [6] is described as follows: ATG_AP_1_CIS: Attagene CIS-FACTORIAL HepG2 Assay for human Activator Protein 1 (AP-1) (AID 2282931). The following applies: HepG2 Attagene cis-factorial AP-1 reporter mRNA; actives raise or lower the signal. In outline: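 Readout is reporter transcript level from endogenous transcription factor activity, quantified by RT-PCR with fluorescent primer extension and capillary electrophoresis. Transiently transfected HepG2 cells, 24 h exposure. Curves fitted both directions versus DMSO.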

Test [7] in a line: ATG_AP_2_CIS: Attagene CIS-FACTORIAL HepG2 Assay for human Activator Protein 2 (AP-2) (AID 2282932). The following applies: HepG2 AP-2 cis-reporter, Attagene transcription factor profiling; actives raise or lower the signal. The method in brief: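 Multiplexed mRNA reporter assay in HepG2: cis-regulated units report endogenous factor activity after 24 h treatment. Fluorescence from capillary electrophoresis of RT-PCR products gives the signal, with DMSO as baseline.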

For test [8], the target named is Transcription factor E2F1 (Homo sapiens) (UniProt Q01094). Description: ATG_E2F_CIS: Attagene CIS-FACTORIAL HepG2 Assay for human E2F Transcription Factor 1 (AID 2282935). The following applies: HepG2 Attagene cis-reporter, E2F reporter RNA transcripts; actives raise or lower the signal. The method in brief:
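Measures reporter transcript levels via RT-PCR with capillary electrophoresis detection in HepG2 cells harboring cis-regulated reporter units; 24 h post-dose; bidirectional curve fitting with DMSO as baseline.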

A short description of test [9]: ATG_E_Box_CIS: Attagene CIS-FACTORIAL HepG2 Assay for human Enhancer Box (E-box) (AID 2282936). As to conditions: HepG2 E-box cis-reporter transcription, actives raise or lower the signal. In outline: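 First, HepG2 cells receive multiple cis-regulated reporter constructs by transient transfection. Next, chemicals are applied for 24 h. Finally, reporter mRNA is quantified via RT-PCR and capillary electrophoresis, with DMSO as baseline.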

The nature of test [10]: ATG_M_61_CIS: Attagene CIS-FACTORIAL HepG2 Assay for M61 Transcription Factor (Internal Marker) (AID 2282937). The following applies: HepG2 Attagene CIS-FACTORIAL M61 internal marker reporter; actives raise or lower the signal. The method in brief: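 Readout is reporter mRNA by RT-PCR, fluorescent primer extension and capillary electrophoresis, with gain or loss fitted relative to DMSO. Transfected HepG2 cells carrying endogenous-TF-driven cis reporters were exposed to chemicals for 24 hours.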

Test [11] can be described thus: ATG_EGR_CIS: Attagene CIS-FACTORIAL HepG2 Assay for human Early Growth Response 1 (EGR1) (AID 2282938). As to conditions: HepG2 Attagene CIS-FACTORIAL EGR reporter mRNA; actives raise or lower the signal. In outline: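 After 24 h compound exposure, RNA from reporter-transfected HepG2 cells was reverse-transcribed, PCR-amplified, fluorescently labelled and resolved by capillary electrophoresis. EGR1 reporter transcript changes, up or down, were fitted against DMSO, reflecting endogenous transcription-factor activity.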

Test [12] can be described thus: ATG_M_19_CIS: Attagene CIS-FACTORIAL HepG2 Assay for M19 Transcription Factor (Internal Marker) (AID 2282939). As to conditions: HepG2 Attagene CIS-FACTORIAL M19 internal marker reporter; actives raise or lower the signal. In outline:
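Readout: fluorescent reporter-transcript fragments by capillary electrophoresis after RT-PCR. Human HepG2 liver cells carried transfected MRTU constructs reporting endogenous transcription-factor activity; exposure 24 h. Gain or loss of signal fitted relative to DMSO.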

Test [13] in a line: ATG_Ets_CIS: Attagene CIS-FACTORIAL HepG2 Assay for human Erythroblast Transformation Specific (ETS) (AID 2282941). The following applies: HepG2 ETS cis-reporter transcription, actives raise or lower the signal. In outline:
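Human HepG2 hepatoma cells were transiently transfected with promoter-driven reporter constructs and treated for 24 hours. Reporter transcripts were quantified by RT-PCR with fluorescent primer extension; bidirectional curve fitting used DMSO as reference.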

Test [14] has as its target Hepatocyte nuclear factor 3-beta (Homo sapiens) (UniProt Q9Y261). As to the kind of experiment: ATG_FoxA2_CIS: Attagene CIS-FACTORIAL HepG2 Assay for human Forkhead box A2 (FOXA2) (AID 2282942). As to conditions: HepG2 cis-reporter transcription factor activity, 24 h; actives raise or lower the signal. In outline:
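Endogenous transcription factor activity is captured via cis-element-driven reporter transcripts in transfected HepG2. Total RNA taken at 24 h post-dosing; labelled RT-PCR products resolved by capillary electrophoresis. Gain or loss fitted versus DMSO.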

A short description of test [15]: ATG_FoxO_CIS: Attagene CIS-FACTORIAL HepG2 Assay for human Forkhead box O (FoxO) (AID 2282943). The following applies: HepG2 Attagene cis-reporter, FoxO element, mRNA; actives raise or lower the signal. The method in brief: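 Read-out: fluorescence of 6-FAM-labelled reporter cDNA fragments resolved by capillary electrophoresis. Transiently transfected HepG2 cells were dosed for 24 h; activity fitted in both directions relative to DMSO controls.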

Test [16] is described as follows: ATG_GATA_CIS: Attagene CIS-FACTORIAL HepG2 Assay for human GATA Binding Protein (AID 2282944). As to conditions: HepG2 GATA cis-element reporter, Attagene multiplex mRNA; actives raise or lower the signal. In outline: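 Read-out: fluorescent reporter mRNA fragments resolved by capillary electrophoresis after RT-PCR. Human liver HepG2 cells carried transiently transfected cis-regulated reporter constructs; chemicals incubated 24 h; gain or loss of signal fitted relative to DMSO.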

Test [17] in a line: ATG_GLI_CIS: Attagene CIS-FACTORIAL HepG2 Assay for human Zinc Finger Protein GLI1 (AID 2282945). The following applies: HepG2, Attagene cis-factorial reporter mRNA, GLI element; actives raise or lower the signal. In outline:
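Transiently transfected HepG2 cells report endogenous transcription factor activity via cis-element-driven reporter units. After 24 h compound exposure, reporter mRNA was measured by RT-PCR with capillary electrophoresis; bidirectional fitting against DMSO baseline.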

Test [18] can be described thus: ATG_BRE_CIS: Attagene CIS-FACTORIAL HepG2 Assay for human Bone Morphogenetic Protein (BMP) Response Element (BRE) (AID 2282933). As to conditions: HepG2 BMP response element reporter, Attagene transcription factor profiling; actives raise or lower the signal. The method in brief:
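Read-out: reporter mRNA induction quantified by RT-PCR and capillary electrophoresis after 24 h chemical exposure of transfected HepG2 cells. Endogenous factor activity on the BMP response element; gain or loss fitted against DMSO baseline.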

The target of test [19] is Retinoic acid receptor alpha (Homo sapiens) (UniProt P10276). As to the kind of experiment: ATG_DR5_RAR_CIS: Attagene CIS-FACTORIAL HepG2 Assay for human Retinoic Acid Receptor Alpha (RARE), DR5 submotif (AID 2282934). As to conditions: HepG2 Attagene cis-factorial RARE DR5 reporter, mRNA; actives raise or lower the signal. In outline:
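Read-out: DR5-driven reporter transcript measured by RT-PCR, 6-FAM primer extension, HpaI digest and capillary electrophoresis. Human HepG2 liver cells carry transiently transfected cis-element reporter constructs; dosing lasts 24 h. Gain or loss of signal fitted against DMSO baseline.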

Test [20] can be described thus: ATG_ERE_CIS: Attagene CIS-FACTORIAL HepG2 Assay for Estrogen Response Element (ERE) (AID 2282940). The following applies: HepG2 ERE cis-reporter, Attagene RNA transcript; actives raise or lower the signal. The method in brief:
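Readout: reporter mRNA induction by RT-PCR, FAM-labelled primer extension, HpaI digestion and capillary electrophoresis, 24 h after dosing transfected HepG2 cells. Endogenous transcription factors act on cis-element-regulated reporters. Gain or loss fitted against DMSO.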

Sequence of Retinoic acid receptor alpha (Homo sapiens) (P10276 whole entry, looked up): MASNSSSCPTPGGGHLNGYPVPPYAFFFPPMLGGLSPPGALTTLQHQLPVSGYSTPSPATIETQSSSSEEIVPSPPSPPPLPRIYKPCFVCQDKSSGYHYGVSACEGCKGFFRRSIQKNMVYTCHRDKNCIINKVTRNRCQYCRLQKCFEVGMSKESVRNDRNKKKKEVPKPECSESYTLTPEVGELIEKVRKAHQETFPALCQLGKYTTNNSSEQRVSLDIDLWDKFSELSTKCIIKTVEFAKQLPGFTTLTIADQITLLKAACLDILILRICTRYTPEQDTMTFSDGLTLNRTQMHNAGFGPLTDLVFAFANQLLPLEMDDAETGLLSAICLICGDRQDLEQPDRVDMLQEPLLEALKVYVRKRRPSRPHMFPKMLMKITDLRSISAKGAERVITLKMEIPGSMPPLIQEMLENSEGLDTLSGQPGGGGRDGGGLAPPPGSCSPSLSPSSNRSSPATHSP
Sequence of Aryl hydrocarbon receptor (Homo sapiens) (P35869 whole entry, looked up): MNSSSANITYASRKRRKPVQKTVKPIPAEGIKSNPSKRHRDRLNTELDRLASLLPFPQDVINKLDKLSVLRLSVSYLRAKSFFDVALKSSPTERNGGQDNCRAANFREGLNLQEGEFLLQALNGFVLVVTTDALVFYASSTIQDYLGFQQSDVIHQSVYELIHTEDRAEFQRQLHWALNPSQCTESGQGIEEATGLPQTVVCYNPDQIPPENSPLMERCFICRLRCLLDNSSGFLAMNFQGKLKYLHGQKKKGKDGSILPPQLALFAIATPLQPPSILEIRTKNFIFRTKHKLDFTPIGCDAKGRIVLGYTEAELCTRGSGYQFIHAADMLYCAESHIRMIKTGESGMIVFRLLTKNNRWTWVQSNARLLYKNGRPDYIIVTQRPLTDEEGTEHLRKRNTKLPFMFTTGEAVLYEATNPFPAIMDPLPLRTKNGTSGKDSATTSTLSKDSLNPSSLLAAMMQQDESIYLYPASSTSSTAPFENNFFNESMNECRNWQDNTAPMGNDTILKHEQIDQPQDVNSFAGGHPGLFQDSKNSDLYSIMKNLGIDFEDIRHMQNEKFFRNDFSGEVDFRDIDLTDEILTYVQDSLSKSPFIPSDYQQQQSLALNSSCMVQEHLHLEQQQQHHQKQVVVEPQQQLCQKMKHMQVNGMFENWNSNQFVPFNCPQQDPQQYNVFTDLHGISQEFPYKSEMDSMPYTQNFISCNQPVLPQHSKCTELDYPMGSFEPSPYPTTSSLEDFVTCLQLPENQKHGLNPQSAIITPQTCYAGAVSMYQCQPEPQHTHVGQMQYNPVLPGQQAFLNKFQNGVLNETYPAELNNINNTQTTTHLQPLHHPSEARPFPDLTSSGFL
Sequence of Hepatocyte nuclear factor 3-beta (Homo sapiens) (Q9Y261 whole entry, looked up): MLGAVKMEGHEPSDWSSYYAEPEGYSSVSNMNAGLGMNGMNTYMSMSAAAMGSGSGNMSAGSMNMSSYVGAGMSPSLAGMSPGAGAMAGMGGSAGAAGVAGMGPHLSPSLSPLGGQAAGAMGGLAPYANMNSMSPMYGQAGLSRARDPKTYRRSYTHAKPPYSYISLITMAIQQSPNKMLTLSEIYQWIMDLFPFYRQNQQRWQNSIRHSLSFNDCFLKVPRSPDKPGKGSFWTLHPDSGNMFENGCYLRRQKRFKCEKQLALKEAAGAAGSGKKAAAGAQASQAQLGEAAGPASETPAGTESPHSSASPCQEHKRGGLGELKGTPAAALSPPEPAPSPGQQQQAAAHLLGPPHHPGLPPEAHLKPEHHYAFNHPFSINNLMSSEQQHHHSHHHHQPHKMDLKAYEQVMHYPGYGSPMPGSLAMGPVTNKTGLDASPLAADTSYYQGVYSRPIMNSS
Sequence of Transcription factor E2F1 (Homo sapiens) (Q01094 whole entry, looked up): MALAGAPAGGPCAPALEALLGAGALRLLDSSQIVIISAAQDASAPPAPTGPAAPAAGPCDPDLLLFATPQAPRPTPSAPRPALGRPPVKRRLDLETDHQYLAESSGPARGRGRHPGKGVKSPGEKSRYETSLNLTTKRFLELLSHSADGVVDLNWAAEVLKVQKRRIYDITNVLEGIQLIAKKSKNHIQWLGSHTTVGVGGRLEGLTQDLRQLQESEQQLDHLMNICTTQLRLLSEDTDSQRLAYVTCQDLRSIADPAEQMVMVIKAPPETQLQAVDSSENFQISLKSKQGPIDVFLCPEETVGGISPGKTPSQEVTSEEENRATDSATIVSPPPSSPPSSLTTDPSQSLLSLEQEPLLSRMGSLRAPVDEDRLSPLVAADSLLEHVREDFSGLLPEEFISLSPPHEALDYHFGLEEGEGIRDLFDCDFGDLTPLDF
Sequence of CCAAT/enhancer-binding protein beta (Homo sapiens) (P17676 whole entry, looked up): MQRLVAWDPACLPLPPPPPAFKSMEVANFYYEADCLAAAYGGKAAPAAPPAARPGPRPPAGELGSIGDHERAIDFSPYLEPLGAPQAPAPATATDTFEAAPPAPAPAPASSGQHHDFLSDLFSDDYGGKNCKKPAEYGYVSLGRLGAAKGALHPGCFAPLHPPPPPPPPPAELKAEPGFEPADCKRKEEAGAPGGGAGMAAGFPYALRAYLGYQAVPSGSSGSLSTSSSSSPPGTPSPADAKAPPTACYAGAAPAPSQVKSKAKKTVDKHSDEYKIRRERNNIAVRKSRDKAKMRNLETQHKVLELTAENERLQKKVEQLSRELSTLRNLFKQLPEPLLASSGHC

Turning to `Nc1ccc(S(N)(=O)=O)cc1`, the result in [1], in [2], in test [3], in test [4], in [5] and in [6] was inactive. Also, the compound was called inactive in test [7], in [8], in [9], in test [10], in test [11] and in [12]. The result in [13], in test [14], in test [15], in test [16] and in [17] was inactive.

On to `C=CC(=O)NCOCC(C)C`, for which the result in test [1], in test [2], in test [3], in [4], in test [5] and in test [7] was inactive. For the same compound, the call in [18], in test [8], in test [9], in test [10], in test [11] and in [12] was inactive. The outcome in [13], in [14], in test [15], in test [16] and in test [17] was inactive.

On to `CCCCCCCCCCCCCCCC(=O)O`, for which the compound was called inactive in test [1], in test [2], in [3], in [4], in test [5] and in test [6]. Further, the outcome in [7], in [19], in [9], in test [10], in test [11] and in [12] was inactive. Moreover, the result in [13], in test [14], in test [15], in [16] and in test [17] was inactive.

The AC50 is the midpoint of the concentration-response curve, whichever way the signal moves. `C=CC(=O)OCCOCCOCC`: the compound was called inactive in test [1], in [2], in test [4], in test [5], in [6] and in [7]. Further, the result in test [19], in test [9], in test [10], in test [12], in test [13] and in [14] was inactive. In addition, the call in test [15] and in [17] was inactive. The AC50 was 48.2 µM (active) in [3] and 100 µM (active) in test [11].

`C=CCOc1nc(OCC=C)nc(OCC=C)n1`: the outcome in [1], in [2], in [4], in [5], in test [6] and in test [7] was inactive. The compound was called inactive in test [8], in [9], in test [10], in test [11], in test [12] and in test [15]. Further, the compound was classed as inactive in [16] and in test [17]. In [3], the AC50 was 42.9 µM (active).

Regarding `NCCNCCN`, the compound was called inactive in [1], in test [2], in [3], in test [4], in test [5] and in test [6]. In addition, the compound was classed as inactive in test [7], in test [19], in test [10], in [11], in test [12] and in [14]. Further, the outcome in [15], in test [16] and in [17] was inactive.

In the case of `CCCC/C=C\CCCCCCCCCC=O`, the outcome in test [1], in test [2], in test [3], in [4], in [5] and in [6] was inactive. Besides, the call in test [7], in [8], in test [9], in test [10], in test [11] and in test [12] was inactive. The outcome in [13], in test [14] and in [15] was inactive.

Take `CCCCCCCCCCCCCC(=O)O`: the compound was classed as inactive in [1], in test [2], in test [3], in [4], in test [5] and in test [6]. The compound was called inactive in test [7], in test [8], in test [9], in test [10], in test [11] and in test [12]. The call in test [20], in test [13], in test [14], in [15], in test [16] and in [17] was inactive.

The values are drawn from PubChem BioAssay (EPA / NIEHS).
